Measurements reported in PubChem BioAssay AID651821 (The Scripps Research Institute Molecular Screening Center, 2012).
Hit rate of the full screen: of about 370,000 compounds, about 4,700 (1.3%) were called active. The sample as a whole holds a higher share of actives than the screen did. Values without a mark were called inactive.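 The calls were made as follows: active = inhibition above the plate cutoff, the mean of all test compounds on that plate plus 3 SD (cut at about 35% in these data); inactive = the rest.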

assay: small molecules binding CAG repeat RNA – biochemical, fluorescence, primary screen (AID 651821); conditions: r(CAG) RNA repeat, TO-PRO-1 dye displacement fluorescence; at 3 µM; hits give high values;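 also: 0% = DMSO alone and 100% = 100 µM mitoxantrone as full dye displacement; higher means more dye released from RNA so lower well fluorescence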

First: COc1ccnc(NC(=S)N2CCN(c3ncc(C(F)(F)F)cc3Cl)CC2)c1
Second: Nc1cccc(-c2cncc(N3CCN(Cc4ccccn4)CC3)n2)c1
The inhibition of the first is higher: 2.94% for the first, 2.15% for the second.

Compared with COc1cc(/C=C/C(=O)OCC(=O)Nc2cccc(Oc3ccccc3)c2)ccc1O, COc1ccc(S(=O)(=O)N(CC(=O)N/N=C/c2ccc(C(=O)O)cc2)Cc2ccccc2)cc1OC is higher in inhibition: 15.1% for the first, 25.2% for the second.

Compared with CC(C)CNc1cccc2c1S(=O)(=O)N[C@H](C)CO2, CCCCOCC1CN(CCCC)S(=O)(=O)c2c(Oc3ccc(F)cc3)cccc2O1 (configuration not stated) is lower in inhibition: 2.72% for the first, 2.41% for the second.

Compared with COc1ccc(C(CNC(=O)c2ccc(S(=O)(=O)Nc3ccccc3C)cc2)N2CCOCC2)cc1 (configuration not stated), COc1ccc(C(CNC(=O)c2cccc(NS(=O)(=O)c3ccc(C)c(F)c3)c2)N2CCCC2)cc1 (configuration not stated) is higher in inhibition: -3.71% for the first, 2.37% for the second.

First: CC1=C(C(=O)Nc2cc(C)ccn2)C(c2cnn(C)c2)C2=C(CC(c3ccccc3)CC2=O)N1 (configuration not stated)
Second: COc1ccccc1C(=O)Nc1nc2nc(-c3ccccc3)cc(=O)n2[nH]1
The inhibition of the first is lower: -6.66% for the first, 7.94% for the second.

Compared with O=C(Nc1ccc(Br)cc1)OCCN1C(=O)CCC12CCC(c1ccccc1)CC2 (configuration not stated), CC(=O)Nc1ccc(S(=O)(=O)NCCc2ccccc2)cc1 is lower in inhibition: 5.9% for the first, -3.69% for the second.

First: C[C@H](O)[C@@H]1CN2CCc3ccc(-c4ccc5c(c4)OCO5)cc3[C@@H]2C[C@@H]1N(C)C(=O)C1CCCCC1
Second: C[C@@H]1ON(C)[C@H]2C[C@H]3c4[nH]c5cccc(-c6ccc7c(c6)OCO7)c5c4CCN3C[C@@H]12
The inhibition of the first is higher: 6.89% for the first, 6.14% for the second.

First: Cc1cc(NCCc2c[nH]c3ccccc23)ccc1Oc1cccnc1
Second: Fc1ccc2cnc(-c3ccccc3)cc2c1
The inhibition of the first is higher: 7.17% for the first, 2% for the second.

Compared with CCc1cccc(C)c1N(C(=O)Cn1c(CO)nc2ccccc21)C(C)COC (configuration not stated), CCC(C(=O)Nc1c(C)cccc1C)n1c(-c2cc(C)cs2)nc2ccccc21 (configuration not stated) is higher in inhibition: -9.89% for the first, 2.46% for the second.

First: COC(=O)[C@]12C[C@H](CC(=O)NCCc3ccccc3OC)C(=O)N(Cc3ccco3)C1=C[C@H](C(C)C)O[C@@H]2C1CC1
Second: COC(=O)[C@]12C[C@H](CC(=O)NCc3cccc4ccccc34)C(=O)N(CCc3ccc(OC)c(OC)c3)C1=C[C@H](C1CCCC1)O[C@@H]2C
The inhibition of the first is lower: 3.46% for the first, 6.55% for the second.

Compared with Cc1nc2cc(NC(=O)CSc3nc4c(C)cccc4cc3C#N)ccc2s1, Cc1ccc(NC(=O)CSc2nn3c(=O)c(C)nnc3s2)cc1Cl is higher in inhibition: 2.03% for the first, 2.36% for the second.

First: CCOC(=O)C1CSCCS(=O)(=O)N1Cc1ccc(Cl)cc1 (configuration not stated)
Second: COC(=O)C1CN(Cc2ccc(F)cc2)CCS(=O)(=O)N1Cc1ccc(Cl)cc1 (configuration not stated)
The inhibition of the first is lower: 1.28% for the first, 2.48% for the second.

First: COC[C@@H]1CCCN1c1ccc2c(c1)O[C@H](C)CCN(C1CC1)S2(=O)=O
Second: COCc1cc(N2CCN(C(=O)OC(C)(C)C)C[C@@H]2C)ccc1N1CCN(Cc2ccccc2)[C@H](C)C1
The inhibition of the first is lower: 0.67% for the first, 3.76% for the second.

Going from Cc1ccc(F)c(S(=O)(=O)NC(=O)C2(C)CCN2C(=O)CCc2cccs2)c1 (configuration not stated) to Cc1ccccc1S(=O)(=O)NC(=O)C1(C)CCN1C(=O)Cc1ccc(Cl)cc1Cl (configuration not stated), the inhibition rises from 3.47% to 32.5%.

Going from CC1(C(=O)NS(=O)(=O)Cc2cccc(Cl)c2)CCN1C(=O)Cc1ccccc1 (configuration not stated) to CCCNC(=O)C1(C)CCN1C(=O)Cc1ccc(-c2ccccc2)cc1 (configuration not stated), the inhibition falls from 12.6% to 0.2%.

Going from CC1(C(=O)NS(=O)(=O)c2ccccc2)CCN1C(=O)C/C=C/c1ccccc1 (configuration not stated) to CCCCc1ccc(S(=O)(=O)NC(=O)C2(C)CCN2C(=O)c2ccccc2)cc1 (configuration not stated), the inhibition rises from 7.12% to 32.5%.

First: Cc1nc(C(F)(F)F)ccc1C(=O)N1CCC1(C)C(=O)NS(=O)(=O)c1ccccc1 (configuration not stated)
Second: CCCC(=O)N1CCC1(C)C(=O)NS(=O)(=O)c1ccc(Cl)cc1 (configuration not stated)
The inhibition of the first is higher: 4.76% for the first, 3.6% for the second.

First: C#Cc1ccc(NC(=O)C2(C)CCN2C(=O)Cc2ccc(-c3ccccc3)cc2)cc1 (configuration not stated)
Second: COc1ccc(C2=CN(Cc3ccccc3)C(c3ccc(OC)cc3)CC2=O)cc1 (configuration not stated)
The inhibition of the first is higher: 9.25% for the first, 2.54% for the second.

Compared with Nc1ncnc2c1ncn2[C@@H]1O[C@H](C(=O)N[C@@H](CCc2ccccc2)C(=O)N2CCCN(Cc3cccs3)CC2)[C@@H](O)[C@H]1O, COC(=O)C1CN(CCc2ccccc2)CCS(=O)(=O)N1Cc1ccc(F)cc1 (configuration not stated) is higher in inhibition: 1.07% for the first, 5.69% for the second.

First: CCCC[C@H]1C2CC(OC(=O)NCc3ccccc3)C(C2)[C@H]2CCCCN21 (some centres not stated)
Second: COC(=O)[C@@]12CCCCC3=C1N(CCC3)C(=O)[C@H]2CC(=O)NCc1cccc2ccccc12
The inhibition of the first is lower: 2.74% for the first, 3.84% for the second.

Going from O=S1(=O)c2c(NCc3ccco3)cccc2Oc2ccccc2CN1Cc1cn(Cc2cccc(C(F)(F)F)c2)nn1 to O=C(NC1CCCCC1)C(c1cc2ccccc2o1)n1c(=O)c(-c2ccco2)nc2ccccc21 (configuration not stated), the inhibition rises from 13.6% to 24.4%.

Going from CC(C)(C)c1ccc(S(=O)(=O)NC(=O)C2(C)CCN2C(=O)CC2CC2)cc1 (configuration not stated) to CC(=O)N1CCc2cc(S(=O)(=O)NCCC(=O)N3CCCC3)ccc21, the inhibition falls from 5.41% to 0.89%.

First: COc1ccc(C(=O)CSc2nnc(-c3cnccn3)n2-c2ccc(C)cc2)cc1
Second: COc1ccc(C(C(=O)Nc2c(C)cccc2C)N2CCN(c3ccc(C)cc3)CC2)cc1 (configuration not stated)
The inhibition of the first is higher: 4.26% for the first, 1.38% for the second.

First: O=C(/C=C/c1ccc([N+](=O)[O-])o1)NNC(=O)c1ccc(F)cc1
Second: O=C(NCC1COc2ccccc2O1)c1ccc(NC(=O)c2cc(F)ccc2F)cc1 (configuration not stated)
The inhibition of the first is higher: 7.58% for the first, 4.71% for the second.

Going from Cc1cc(NC(=O)COC(=O)/C=C/c2ccc(C)o2)no1 to COc1ccc(CCNC(=O)CSc2nc3c([nH]2)c(=O)n(C)c(=O)n3C)cc1, the inhibition rises from -0.62% to 1.31%.

First: COc1ccccc1C(=O)NCCC(=O)NN1C(=O)NC2(CCCCC2)C1=O
Second: COc1ccccc1C(=O)Nn1cnnc1
The inhibition of the first is higher: -4.93% for the first, -5.43% for the second.

First: O=C(Nc1c(Cl)c(C2CC2)nn1-c1ccccc1)C(Cl)(Cl)Cl
Second: O=C(NC(=S)Nc1ncccn1)c1ccccc1Br
The inhibition of the first is higher: 2.42% for the first, -2.07% for the second.

Compared with CCCCCN1CCCCC(NC(=O)C(C)CCC)C1=O (configuration not stated), CCCCCCCCN1C(=O)[C@@H](CC(=O)NCCCC)C[C@@]2(C(=O)OC)C1=C[C@H](C(C)(C)C)O[C@@H]2C is higher in inhibition: -0.91% for the first, 0.05% for the second.

First: CCCCCNC(=O)C(c1ccc(OC)cc1)n1c(=O)c(-c2ccccc2)nc2ccccc21 (configuration not stated)
Second: COc1ccc(C(C(=O)NCc2ccccc2)n2c(=O)c(-c3ccccc3)nc3ccccc32)cc1 (configuration not stated)
The inhibition of the first is lower: 7.62% for the first, 7.82% for the second.

Going from COc1ccc(NC(=O)C(c2ccncc2)n2c(=O)c(-c3cc4ccccc4[nH]3)nc3ccccc32)cc1 (configuration not stated) to O=C(O)c1ccccc1-c1ccccc1C(=O)Nc1ccccc1Br, the inhibition falls from 19.9% to 1.52%.

First: CC(CCN1CCC(C(O)(c2ccccc2)c2ccccc2)CC1)Oc1ccc([N+](=O)[O-])cc1Cl (configuration not stated)
Second: O=[N+]([O-])c1ccc(NS(=O)(=O)c2ccccc2)c(Cl)c1
The inhibition of the first is lower: 2.17% for the first, 6.07% for the second.

First: CCOC(=O)Cc1csc(SCC(=O)NC(C)C23CC4CC(CC(C4)C2)C3)n1 (configuration not stated)
Second: Nc1[nH]c(/C=C2/CCCCC2n2[nH]c(=O)n(-c3ccccc3)c2=O)c(Cc2ccccc2)[n+]1Cc1ccccc1 (configuration not stated)
The inhibition of the first is lower: -11.4% for the first, 8.51% for the second.

Work on O=S(=O)(Nc1ccc(OC(F)(F)F)cc1)c1cccc2nonc12 yielded an inhibition of 3.85%.

With COc1ccc(C(CNC(=O)c2cccc(S(=O)(=O)Nc3ccccc3Cl)c2)N2CCOCC2)cc1 (configuration not stated) the inhibition was 46.8% (active).
In the case of Cc1ccc(NC(=O)CSc2sc3c(O)cc(=O)[nH]c3c2C#N)cc1C, the inhibition is reported as 40.4% (active).
With CC1(C(=O)NS(=O)(=O)c2ccccc2)CCN1C(=O)Cc1ccc(-c2ccccc2)cc1 (configuration not stated) the inhibition was 41.7% (active).
In the case of COc1ccc(S(=O)(=O)NC(=O)C2(C)CCN2C(=O)c2ccccc2CCc2ccccc2)cc1 (configuration not stated), the inhibition is reported as 43.4% (active).
In the case of CC1(C(=O)NS(=O)(=O)Cc2cccc(Cl)c2)CCN1C(=O)Cc1ccc(Cl)cc1Cl (configuration not stated), the inhibition is reported as 42.9% (active).
In the case of CC1(C(=O)NS(=O)(=O)c2cccs2)CCN1C(=O)Cc1ccc(-c2ccccc2)cc1 (configuration not stated), the inhibition is reported as 40.2% (active).
With CC(C)c1ccc(CC(=O)N2CCC2(C)C(=O)NS(=O)(=O)c2ccc(C(C)(C)C)cc2)cc1 (configuration not stated) the inhibition was 71% (active).
In the case of O=c1ccc2c(-c3ccccc3S(=O)(=O)O)c3ccc(O)c(O)c3oc-2c1O, the inhibition is reported as 66.8% (active).
In the case of Cc1ccc(/C=C/C(=O)Nc2ccc([N+](=O)[O-])c(NC(=O)/C=C/c3ccc(C)o3)c2)o1, the inhibition is reported as 51% (active).
In the case of COc1cccc2sc(NNC(=O)c3nc4ccccc4s3)nc12, the inhibition is reported as 62.5% (active).
For CC(=O)Nc1ccc(S(=O)(=O)N(CCc2ccccc2)CC(=O)N/N=C/c2ccc(C(=O)O)cc2)cc1, the inhibition was 40.4% (active).
For N#Cc1ccc(C(C(=O)NCc2ccccc2)n2c(=O)c(-c3ccco3)nc3ccccc32)cc1 (configuration not stated), the inhibition was 38.9% (active).
In the case of Cc1cccc(C)c1NC(=O)C(c1cccc2ccccc12)n1c(=O)c(-c2ccco2)nc2ccccc21 (configuration not stated), the inhibition is reported as 43.8% (active).
With Cc1cccc(C)c1NC(=O)C(c1ccc(C(F)(F)F)cc1)n1c(=O)c(-c2ccco2)nc2ccccc21 (configuration not stated) the inhibition was 34.8% (active).
In the case of O=S(=O)(Nc1ccc(O)c2ccccc12)c1ccc(OC(F)(F)F)cc1, the inhibition is reported as 39% (active).
For O=C(NC(=S)Nc1ccccc1C(=O)O)c1ccc(-c2ccc(Br)cc2)o1, the inhibition was 69.5% (active).
With Nc1cccc(-c2cc(-c3ccccc3)nc(-c3cccc(N)c3)n2)c1 the inhibition was 35.3% (active).
